Screening data: PubChem BioAssay, National Center for Advancing Translational Sciences (NCATS)
Shown are actives, neighbours in structure and some others; about 12% of the full set was active somewhere.
Cycloheximide cs: affects cycloheximide protein synthesis inhibition readout, counter-screen. cell reporter, cycloheximide protein synthesis inhibition counterscreen. max response, %. 300,000 tested, 12% active; in the data active = max response mostly above about 13%, no sharp cut-off; inactive = mostly below about 14%; also: read at 38.3 µM for the half of the compounds with a filed dose; 0% is about no effect
Shiga toxin inh: inhibitors of Shiga toxin in Vero cells | AID 2315 | Vero cells, Shiga toxin protein synthesis inhibition reporter | inhibition, % at 38.7 µM | 290,000 tested, 9.2% active; in the data active = inhibition mostly above about 28%, no sharp cut-off; inactive = mostly below about 43%; also: 0% is about no effect
Sm TGR inh: inhibitors of Schistosoma mansoni thioredoxin glutathione reductase. purified TGR, DTNB reduction, TNB absorbance 405 nm. Potency, µM (doses to about 114 µM), without a hit: top-dose activity change, negative = inhibition, usual class: inhibitors. 360,000 tested, 3% active. AID 485364; active = well fitted inhibition curve with a large enough effect; inconclusive = small, poorly fitted or top-dose-only effect; inactive = no such curve, though single readings can be large or run the other way; also: potency is read from the fitted curve at half-maximal effect; % is scaled to controls: 0 for no effect and ±100 for the full control effect; nearly all actives have a fitted effect of over 60% in size
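Kinetic colorimetric format: TGR-catalysed, NADPH-driven DTNB reduction monitored via TNB absorbance. Enzyme dispensed at 20 nM; compound exposure 15 min at room temperature before reaction start.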
FMDV antiviral: antivirals against foot and mouth disease virus; FMDV antiviral cell-based qHTS; Potency, µM (titrated, usually from 57.9 µM), inactives show at the highest dose activity change, negative = inhibition, actives largely listed as inhibitors; 410,000 tested, 1.2% active; calls by dose curve; tested in HEK293T cells; also: read-out not given here; potency is read from the fitted curve at half-maximal effect; % is scaled to controls: 0 for no effect and ±100 for the full control effect; nearly all actives have a fitted effect of over 45% in size
* hit, by the source's call; [ ] = remark or other dose.

What do the screens show for `Oc1ccc(Br)cc1C=Nc1cccn2cc(-c3ccccc3)nc12`?
Cycloheximide cs: 35*; Shiga toxin inh: 81*; Sm TGR inh: -3%; FMDV antiviral: -9%

How did COc1ccc(Nc2nc(N)nc(CSC(=S)N3CCCCC3C)n2)cc1 (centres undefined) do in these assays?
Cycloheximide cs: 28*; Shiga toxin inh: 65*; Sm TGR inh: 5%; FMDV antiviral: -25%

What do the screens show for `c1ccc2c(-c3csc(-c4ccncc4)n3)c[nH]c2c1`?
Cycloheximide cs: 45*; Shiga toxin inh: 96*; Sm TGR inh: 2%[57.1 µM]; FMDV antiviral: 26%

What do the screens show for `CC(=O)NCCn1c(C)cc2ccccc21`?
Cycloheximide cs: -1; Shiga toxin inh: -9; Sm TGR inh: 0%; FMDV antiviral: -15%

Results for CC(C)c1ccc(NC(=O)CCc2ccccc2)cc1 ?
Cycloheximide cs: 56*; Shiga toxin inh: 136*; Sm TGR inh: 16%; FMDV antiviral: 50%

Results for Cc1cc(C)cc(OCc2ccc(C(=O)Nc3ccccc3F)o2)c1 ?
Sm TGR inh: -1%; FMDV antiviral: 3%

How did O=C(NCc1cc2ccccc2[nH]1)c1ccccc1F do in these assays?
Cycloheximide cs: 38*; Sm TGR inh: 0%; FMDV antiviral: 39%

Results for COc1nc(C)nc2c1sc1nc3c(cc12)COC(C)(C)C3 ?
Cycloheximide cs: 34*; Shiga toxin inh: 58; Sm TGR inh: -6%; FMDV antiviral: 8%

What do the screens show for `CC1NC(=O)NC1CCCCCC(=O)NCCc1ccccc1` (centres undefined)?
Cycloheximide cs: 2; Shiga toxin inh: 3; Sm TGR inh: 32µM*

How did CN1CCc2nc(SCc3ccccc3Br)c(C#N)cc2C1 do in these assays?
Cycloheximide cs: -2; Shiga toxin inh: -14; Sm TGR inh: 22µM*; FMDV antiviral: -2%

What do the screens show for `NC(=O)c1ccc(NCCCN2CCOCC2)c([N+](=O)[O-])c1`?
Cycloheximide cs: -3; Shiga toxin inh: -17; FMDV antiviral: -17%

What do the screens show for `Cc1ccc(N=Cc2c(O)[nH]c3ccccc23)c([N+](=O)[O-])c1`?
Cycloheximide cs: 22*; Shiga toxin inh: 64*; Sm TGR inh: inconclusive; FMDV antiviral: 0%

What do the screens show for `CCOC(=O)c1c(NC(=O)c2cc(=O)c3ccc(C)cc3o2)sc(C)c1C`?
Sm TGR inh: -3%; FMDV antiviral: 9%

What do the screens show for `COc1ccc(CNC(=O)c2ccc(NC(=O)N3CCSc4ccccc43)cc2)cc1`?
Sm TGR inh: 9%; FMDV antiviral: -18%

What do the screens show for `CN1OC[C@@H]2CN[C@H](c3ccc(-c4cc5ccccc5o4)cc3)C[C@@H]21`?
FMDV antiviral: 0.35µM*

What do the screens show for `Cc1cc2n(n1)CCC(=O)N2Cc1ccc(C(=O)Nc2ccc(Br)c(C)c2)cc1`?
Sm TGR inh: 9%; FMDV antiviral: -19%

How did CCCCN(C(=S)Nc1cccc(SC)c1)C1CCN(C(C)=O)CC1 do in these assays?
Cycloheximide cs: -1; Shiga toxin inh: -3; Sm TGR inh: 6%; FMDV antiviral: -11%

How did Cc1cccc2c1c1ccc3c(c1n2C)C(=O)C=CC3=O do in these assays?
Cycloheximide cs: 2; Shiga toxin inh: 6; Sm TGR inh: 2.5µM*; FMDV antiviral: 14µM*

Results for Cc1ccc(N2CCN(/N=C/C3=C(N4CCOCC4)C(=C\c4ccccc4)/CC3)CC2)cc1 ?
Cycloheximide cs: 1; Shiga toxin inh: -5; Sm TGR inh: -16%; FMDV antiviral: -16%

Results for Cc1nc(-c2ccc(S(=O)(=O)N(C)Cc3ccccc3)cc2)co1 ?
Sm TGR inh: -13%; FMDV antiviral: -42%

What do the screens show for `Cc1cccc(C(=O)Nc2ccc(N3CCC(N4CCCCC4)CC3)c(C(=O)O)c2)c1`?
Sm TGR inh: 0%; FMDV antiviral: 35%
